Over roughly 1,900 compounds, “excess over highest single agent (ExcessHSA) synergy score, 6x6 matrix” has its median near -83; the lowest 2% begin near -370. Only a selection was taken, and the lowest values are over-represented in it overall.
These compounds were tested on NCI-H446 (assay: excess over highest single agent (ExcessHSA) synergy score, 6x6 matrix; higher = less synergy (more negative = stronger synergy)). Conditions: 72 h; CellTiter-Glo viability.

Row | SMILES | excess over highest single agent
1 | COc1cc2c(cc1OC)CN(CCc1ccc(NC(=O)c3cc(OC)c(OC)cc3NC(=O)c3cnc4ccccc4c3)cc1)CC2 + Cc1sc2c(c1C)C(c1ccc(Cl)cc1)=N[C@@H](CC(=O)OC(C)(C)C)c1nnc(C)n1-2 [NCGC00250412-19] | 50.9
2 | CCc1c2c(nc3ccc(O)cc13)-c1cc3c(c(=O)n1C2)COC(=O)[C@]3(O)CC + Cc1sc2c(c1C)C(c1ccc(Cl)cc1)=N[C@@H](CC(=O)OC(C)(C)C)c1nnc(C)n1-2 [NCGC00250412-19] | -327
3 | CC[C@@]1(O)C(=O)OCc2c1cc1n(c2=O)Cc2cc3c(CN(C)C)c(O)ccc3nc2-1 + Cc1sc2c(c1C)C(c1ccc(Cl)cc1)=N[C@@H](CC(=O)OC(C)(C)C)c1nnc(C)n1-2 [NCGC00250412-19] | -475
4 | C#Cc1cccc(Nc2ncnc3cc(OCCOC)c(OCCO)cc23)c1 + Cc1sc2c(c1C)C(c1ccc(Cl)cc1)=N[C@@H](CC(=O)OC(C)(C)C)c1nnc(C)n1-2 [NCGC00250412-19] | -46.8
5 | Cc1cc(CN2CCN(c3c(Br)cnc4nc(-c5ccc(N6CCN(C)CC6)cc5)[nH]c34)CC2)no1 + Cc1sc2c(c1C)C(c1ccc(Cl)cc1)=N[C@@H](CC(=O)OC(C)(C)C)c1nnc(C)n1-2 [NCGC00250412-19] | -107
6 | COc1cc2c(cc1OC)[C@@H]1Cc3ccc(OC)c(OC)c3CN1CC2 + Cc1sc2c(c1C)C(c1ccc(Cl)cc1)=N[C@@H](CC(=O)OC(C)(C)C)c1nnc(C)n1-2 [NCGC00250412-19] | -95.9
7 | CC[C@H](CC#N)OC(=O)N[C@@H](C)c1cccc(NC(=O)Nc2ccc(-c3cnco3)c(OC)c2)c1 + Cc1sc2c(c1C)C(c1ccc(Cl)cc1)=N[C@@H](CC(=O)OC(C)(C)C)c1nnc(C)n1-2 [NCGC00250412-19] | -174
8 | Cn1cnc(-c2cc3nccc(Oc4ccc(NC(=S)NC(=O)Cc5ccccc5)cc4F)c3s2)c1 + Cc1sc2c(c1C)C(c1ccc(Cl)cc1)=N[C@@H](CC(=O)OC(C)(C)C)c1nnc(C)n1-2 [NCGC00250412-19] | -36.3
9 | Cc1cccc(Nc2nc(N[C@@H]3CCCC[C@@H]3N)ncc2C(N)=O)c1 + Cc1sc2c(c1C)C(c1ccc(Cl)cc1)=N[C@@H](CC(=O)OC(C)(C)C)c1nnc(C)n1-2 [NCGC00250412-19] | -24
10 | CC(C)[C@H](C(=O)Nc1ccc(C(=O)NO)cc1)c1ccccc1 + Cc1sc2c(c1C)C(c1ccc(Cl)cc1)=N[C@@H](CC(=O)OC(C)(C)C)c1nnc(C)n1-2 [NCGC00250412-19] | -112
11 | COc1ccc2cc1Oc1ccc(cc1)C[C@H]1c3cc(c(OC)cc3CCN1C)Oc1c(OC)c(OC)cc3c1[C@H](C2)N(C)CC3 + Cc1sc2c(c1C)C(c1ccc(Cl)cc1)=N[C@@H](CC(=O)OC(C)(C)C)c1nnc(C)n1-2 [NCGC00250412-19] | -432
12 | Cc1ccc2c(c1)c1c(n2CCc2ccc(C)nc2)CCN(C)C1 + Cc1sc2c(c1C)C(c1ccc(Cl)cc1)=N[C@@H](CC(=O)OC(C)(C)C)c1nnc(C)n1-2 [NCGC00250412-19] | -121
13 | CN(C)c1ccc(-c2nc3ncc(Cl)c(N4CCN(CC(=O)Nc5nccs5)CC4)c3[nH]2)cc1 + Cc1sc2c(c1C)C(c1ccc(Cl)cc1)=N[C@@H](CC(=O)OC(C)(C)C)c1nnc(C)n1-2 [NCGC00250412-19] | -382
14 | C=C1/C(=C\C=C2/CCC[C@]3(C)[C@@H]([C@H](C)/C=C/C=C/C(O)(CC)CC)CC[C@@H]23)C[C@@H](O)C[C@@H]1O + Cc1sc2c(c1C)C(c1ccc(Cl)cc1)=N[C@@H](CC(=O)OC(C)(C)C)c1nnc(C)n1-2 [NCGC00250412-19] | 84.4
15 | CC[C@@]1(O)C(=O)OCc2c1cc1n(c2=O)Cc2cc3ccccc3nc2-1 + Cc1sc2c(c1C)C(c1ccc(Cl)cc1)=N[C@@H](CC(=O)OC(C)(C)C)c1nnc(C)n1-2 [NCGC00250412-19] | -249
16 | CCc1c2c(nc3ccc(OC(=O)N4CCC(N5CCCCC5)CC4)cc13)-c1cc3c(c(=O)n1C2)COC(=O)[C@]3(O)CC + Cc1sc2c(c1C)C(c1ccc(Cl)cc1)=N[C@@H](CC(=O)OC(C)(C)C)c1nnc(C)n1-2 [NCGC00250412-19] | -249
17 | CC(C)(O)CC(=O)NCCn1ccc2ncnc(Nc3ccc(Oc4cccc(C(F)(F)F)c4)c(Cl)c3)c21 + Cc1sc2c(c1C)C(c1ccc(Cl)cc1)=N[C@@H](CC(=O)OC(C)(C)C)c1nnc(C)n1-2 [NCGC00250412-19] | 16.5
18 | CCN1CCC(n2cc(CNc3cc(Cl)c4ncc(C#N)c(Nc5ccc(F)c(Cl)c5)c4c3)nn2)CC1 + Cc1sc2c(c1C)C(c1ccc(Cl)cc1)=N[C@@H](CC(=O)OC(C)(C)C)c1nnc(C)n1-2 [NCGC00250412-19] | 44.4
19 | CC/C=C\CC1C(=O)CCC1CC(=O)OC (centres undefined) + Cc1sc2c(c1C)C(c1ccc(Cl)cc1)=N[C@@H](CC(=O)OC(C)(C)C)c1nnc(C)n1-2 [NCGC00250412-19] | 223
20 | COc1ccc2c(c1OC)CN1CCc3cc4c(cc3C1C2)OCO4 (centres undefined) + Cc1sc2c(c1C)C(c1ccc(Cl)cc1)=N[C@@H](CC(=O)OC(C)(C)C)c1nnc(C)n1-2 [NCGC00250412-19] | -109
21 | CC[C@@]1(O)C(=O)OCc2c1cc1n(c2=O)Cc2cc3cc(O)ccc3nc2-1 + Cc1sc2c(c1C)C(c1ccc(Cl)cc1)=N[C@@H](CC(=O)OC(C)(C)C)c1nnc(C)n1-2 [NCGC00250412-19] | -416
22 | Cc1cccc(-c2[nH]c(C(C)(C)C)nc2-c2ccc3c(c2)OCO3)n1 + Cc1sc2c(c1C)C(c1ccc(Cl)cc1)=N[C@@H](CC(=O)OC(C)(C)C)c1nnc(C)n1-2 [NCGC00250412-19] | -84.7
23 | CN(C1CCc2c(c3ccccc3n2CC(=O)O)C1)S(=O)(=O)c1ccc(F)cc1 (centres undefined) + Cc1sc2c(c1C)C(c1ccc(Cl)cc1)=N[C@@H](CC(=O)OC(C)(C)C)c1nnc(C)n1-2 [NCGC00250412-19] | -115
24 | CCOC(CN1C(=O)[C@](CC(=O)Nc2ccc(C)cc2)(NC(=O)Nc2ccc(C)cc2)c2ccccc21)OCC + Cc1sc2c(c1C)C(c1ccc(Cl)cc1)=N[C@@H](CC(=O)OC(C)(C)C)c1nnc(C)n1-2 [NCGC00250412-19] | -94.2

Source: the supplement of paper PMC10077471
